Screens as filed in PubChem.
SmPrx2 inh – inhibitors of Schistosoma mansoni peroxiredoxin 2; 65,000 tested, 0.07% active; S. mansoni Prx2 activity coupled to TGR/GSH (TGR is thioredoxin glutathione reductase), NADPH fluorescence loss, qHTS; Potency, µM
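Enzyme mix: 100 uM NADPH, 25 nM TGR, 700 uM GSH, 50 nM Prx2 in 100 mM phosphate pH 7.4, 10 mM EDTA, 0.01% Tween-20. 15 min RT with compound; NADPH/GSH added, H2O2 starts reaction; NADPH fluorescence read 8 min.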
AmpC inh det – AmpC beta-lactamase inhibition, detergent assay | purified AmpC, nitrocefin hydrolysis with detergent | Potency, µM (top dose mostly 28.7 µM), for the others: top-dose activity change, negative = inhibition | AID 584 | P00811 | 71,000 tested, 0.09% active; active means well fitted curve in the direction sought with a large enough effect; inconclusive means small, poorly fitted or top-dose-only effect; further: on the % scale 0 is the no-effect control and ±100 the full control effect
Target sequence (P00811 whole entry, looked up): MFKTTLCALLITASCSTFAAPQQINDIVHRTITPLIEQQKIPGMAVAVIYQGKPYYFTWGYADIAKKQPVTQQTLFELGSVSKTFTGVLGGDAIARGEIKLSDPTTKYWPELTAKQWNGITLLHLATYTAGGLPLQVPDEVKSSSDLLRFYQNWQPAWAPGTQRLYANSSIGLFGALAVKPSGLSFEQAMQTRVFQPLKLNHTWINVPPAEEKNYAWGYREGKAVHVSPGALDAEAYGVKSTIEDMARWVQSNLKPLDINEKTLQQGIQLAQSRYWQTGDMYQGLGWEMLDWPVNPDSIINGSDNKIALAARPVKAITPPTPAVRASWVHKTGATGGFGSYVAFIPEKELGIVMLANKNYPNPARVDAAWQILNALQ
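E. coli AmpC (5.3 nM) in 20 mM phosphate pH 7.0 with 0.01% Triton X-100, preincubated 15 min RT with compound; nitrocefin (2 uL of 800 uM stock) hydrolysis followed by 480 nm absorbance every 20 s over 4 min.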
AmpC inh no det – AmpC beta-lactamase inhibition, detergent-free assay; P00811; AmpC nitrocefin hydrolysis, absorbance 480 nm, no detergent; Potency, µM (series often up to 28.7 µM), without a hit: at the highest dose activity change, negative = inhibition; 71,000 tested, 1.8% active; AID 585; further: % of control where 0% means no effect
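AmpC, 20 mM phosphate pH 7.0; 15 min cpd preinc, RT; start with nitrocefin (800 uM stock); A480 kinetic read, 20 s intervals, 4 min. No-enzyme wells = negative control.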
Anthrax LT inh – anthrax lethal toxin internalization inhibition; Cells, anthrax lethal toxin internalization, FRET ratio (460/530); Potency, µM (doses to about 40 µM), for the others: at the highest dose activity change, negative = inhibition, actives largely listed as inhibitors; 70,000 tested, 0.67% active; AID 912; further: on the % scale 0 is the no-effect control and ±100 the full control effect; nearly all actives have a fitted effect of over 50% in size
* hit, by the source's call; ? = inconclusive; nt = no result shown; [ ] = another dose, or the depositor's remark. The list is not random: actives were taken first. Their share in the collection is about 2.6%. Unless noted, the call rests on the fitted dose curve. Potency means the concentration at half of the fitted maximal effect.

SMILES	SmPrx2 inh	AmpC inh det	AmpC inh no det	Anthrax LT inh
N#Cc1nc(-c2cccc3ccccc23)oc1NCCN1CCOCC1	>57	-3%	143%	?
O=c1c2[nH]c3ccc(F)cc3c2ncn1CCN1CCN(Cc2ccccc2)CC1	>57	10%	3.2µM*[single pt active]	-10%
CCOC(=O)N1CCC(Nc2c(NCCN3CCN(Cc4ccccc4)CC3)c(=O)c2=O)CC1	>57	0%	3%	-7%
Cc1cc(NC(=O)c2cc(C)on2)no1	>57	0%	7%	0%
CCOC(=O)N1CCN(c2c(Nc3cc(C)[nH]n3)c(=O)c2=O)CC1	?	12%	2.5µM*[single pt active]	-5%
CC(C)COC(=O)c1nnsc1NC(=O)Nc1ccccc1	>57	-2%	16µM*[single pt active]	-27%
CC(O)Cc1nsc(NC(=O)c2cccs2)n1 (stereo not drawn)	>57	13%	4µM*[single pt active]	-8%
COC(=O)c1ccc2c(c1)NC(=O)C1CCCN21 (stereo not drawn)	>57	27%	4µM*[single pt active]	?
O=C(CSc1nccc2ccccc12)N1CCN(c2ccccn2)CC1	>57	10%	17%	5µM*
Cc1nc2c(c(=O)n1Cc1ccccc1Cl)c1nc3ccccc3nc1n2Cc1ccco1	>57	0%	6%	7.9µM*
O=C(c1ccco1)N1CCN(c2ncccn2)CC1	>57	14%	4µM*[single pt active]	-13%
Oc1ccc(CNc2ccccc2)c2cccnc12	15*	20%	13µM*[single pt active]	5%
COc1cc(C2CC(=O)N3CN(c4ccccc4C)CSC3=C2C#N)cc(OC)c1OC (stereo not drawn)	>57	-6%	48%	?
CCCCCc1nnc(NC(=O)Cc2cccs2)s1	>57	-5%	13µM*	14%
O=C(CC1CCCCC1)N1CCN(c2ccccn2)CC1	>57	-3%	17%	-3%
O=C(Nc1ccc(S(=O)(=O)N2CCc3ccccc32)cc1)c1ccc2c(c1)OCO2	>57	2%	13µM*	?
C=CCN1CC[C@@]23CCCC[C@@H]2[C@@H]1Cc1ccc(O)cc13	>57	-3%	-16%	?
Cc1cc[c]([Sb]2[O][C@H]([C@H](O)[C@H](O)C(=O)O)[C@@H](CO)[O]2)cc1	>57	-1%[5.75 µM]	-5%[5.75 µM]	-2%[8 µM]
N#Cc1c(NC(=O)Cn2c(=O)oc3ccccc32)oc(-c2ccccc2)c1-c1ccccc1	>57	1%	13µM*	10µM*
c1ccc2c(N3CCNCC3)nc(-c3ccoc3)nc2c1	>57	7%	12%	-4%
CCN1C[C@]2(C)CC[C@@H](O)[C@]34[C@@H]5CC6[C@@H](OC)C[C@@](O)([C@H]5[C@@H]6O)[C@@H](C[C@@H]23)[C@H]14	>57	-2%	4%	-12%
O=C(CN1CCN(Cc2ccc(F)cc2)C1=O)NCc1cccs1	>57	11%	13%	-9%
CN(Cc1ccccc1)C(=O)CCS(=O)(=O)c1ccc2c(c1)n(C)c(=O)c(=O)n2C	>57	14%	4µM*[single pt active]	?
O=C(Cn1c(=O)oc2cc(S(=O)(=O)N3CCCC3)ccc21)NC1CCCc2ccccc21 (stereo not drawn)	>57	12%	2µM*	?
CS(=O)(=O)Nc1cccc(-c2cncnc2NCc2cccs2)c1	>57	9%	-10%	-18%
SMILES	SmPrx2 inh	AmpC inh det	AmpC inh no det	Anthrax LT inh
N#CCCn1c(=O)cnc2cnc(OCc3ccccc3)nc21	>57	8%	7%	-3%
Cc1ncc2c(c1O)COP(=O)(O)OC2	>57	-1%	5%	-10%
O=C(Cn1c(=O)oc2cc(S(=O)(=O)N3CCCCCC3)ccc21)NC1CCCCCCC1	>57	9%	4µM*[single pt active]	-8%
CN(CCc1ccccn1)c1ccc2c(c1)C(=O)c1ccccc1-2	>57	-6%[5.75 µM]	14%[5.75 µM]	-11%[8 µM]
COc1ccc(NC(=O)CN(C)S(=O)(=O)c2cccc3cccnc23)cc1	>57	13%	-4%	7%
Cc1ccc(C(=O)Nc2ccc(N3CCOCC3)cc2)cc1	nt	-1%	1%	-3%
N#CCCCC[N+]12CN3CN(CN(C3)C1)C2	>57	-4%[5.75 µM]	-4%[5.75 µM]	?
Cc1c(NC(=O)CCCCCN2C(=O)C3C4C=CC(C4)C3C2=O)c(=O)n(-c2ccccc2)n1C (stereo not drawn)	>57	11%	2.5µM*[single pt active]	2%
CCOC(=O)c1c(CN(CC)CC)oc2cc(Br)c(O)cc12	>57	8%	4µM*[single pt active]	?
COc1ccc(Cc2nc(-c3cccs3)no2)cc1OC	>57	6%	4µM*[single pt active]	-15%
Cc1cc(C)n(-c2ccc(C(=O)OCC(=O)NCc3ccco3)cc2)n1	>57	-1%	32%	6%
CCOc1ccc(C2CC(c3ccc(F)cc3)Nc3nc(N)nn32)cc1 (stereo not drawn)	>57	13%	36%	6%
COc1ccc(C2C(C(C)=O)=C(O)C(=O)N2CCO)c(OC)c1 (stereo not drawn)	>57	-3%	-3%	-21%
C[C@@H]1[C@@H](C)N1C[C@H](O)Cn1ccnc1[N+](=O)[O-] (stereo partly drawn)	>57	-2%[5.75 µM]	11%[5.75 µM]	4%[8 µM]
O=C(c1cnccn1)N1CCC2(CC1)CN(c1cccc(-c3ccccc3)c1)C2	>57	1%	163%	-11%
CC(=O)N1CCN(c2ccc(NC(=O)c3ccc(C(C)(C)C)cc3)cc2)CC1	>57	7%	123%	10µM*
C(=NC1CCCCC1)=NC1CCCCC1	nt	12%	-12%	4µM*
CCC/C=C(\CCC)C(NC(=O)c1ccc(C(F)(F)F)cc1)c1ccc(C(F)(F)F)cc1 (stereo not drawn)	>57	1%	-8%	-16%
CCOC(=O)CS(=O)(=O)c1nc(-c2ccccc2)cc(C(F)(F)F)n1	>57	-8%	-3%	3.2µM*
Fc1cccc2sc(Nc3nnc(-c4ccccc4)o3)nc12	>57	-1%	13µM*[single pt active]	-2%
COC(=O)[C@@H]1C(O)[C@@H](C(=O)OC)[C@H](C)N(C)[C@@H]1C (stereo partly drawn)	>57	-2%[5.75 µM]	0%[5.75 µM]	9%[8 µM]
O=C(Nc1nc(-c2cc(Cl)sc2Cl)cs1)c1cccs1	>57	9%	0.32µM*	?
COc1cccc(NS(=O)(=O)c2nc3nc(C)cc(C)n3n2)c1	>57	13%	4µM*[single pt active]	1%
CCCCCc1cc(O)cc(O)c1	nt	10%	-8%	?
c1ccc2c(-c3nnc4n3CCCCC4)c[nH]c2c1	>57	0%	-1%	?
O=C1c2ccccc2C(Nc2ccc(F)c(Cl)c2)N1c1ccccn1 (stereo not drawn)	>57	13%	4µM*[single pt active]	-17%
Cc1cccc(-c2nc(CS(=O)CC(=O)N3CCN(C)CC3)c(C)o2)c1 (stereo not drawn)	>57	10%	4µM*[single pt active]	4%
COc1ccc(NC(=O)CN2CC(c3ccccc3)CC2=O)cc1OC (stereo not drawn)	>57	13%	4µM*[single pt active]	1%
O=C(Nc1nc(-c2ccc(S(=O)(=O)N3CCCCCC3)cc2)cs1)c1cccs1	>57	-3%	7.9µM*	?
